Results: PubChem BioAssay AID504465 (National Center for Advancing Translational Sciences (NCATS), 2011)
Out of some 2,100 compounds screened, about 210 (10%) were called active. Roughly 53% stayed inconclusive and do not appear here. Some of the results follow. A number with no mark means an inactive call. Calls follow the shape of the dose curve; as a rule, active = well fitted inhibition curve with a large enough effect; inconclusive = small, poorly fitted or top-dose-only effect, or effect the other way; inactive = no such curve, though single readings can be large or run the other way.

Assay: IN Cell qHTS Assay for Inhibitors of the mTORC1 Signaling Pathway in MEF (Tsc2-/-, p53-/-) Cells: Sytravon; also: nearly all actives have a fitted effect of over 60% in size
Conditions: phospho-rpS6 immunofluorescence, 24 h; series mostly up to 38.3 µM; activity, negative = inhibition: at the top concentration
Procedure, shortened: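 Immunofluorescence of rpS6 phosphorylation (Ser235/236) in mouse embryonic fibroblasts lacking Tsc2 and p53, after 24 h compound exposure; Hoechst-normalized signal imaged, each well scored as % active cells relative to rapamycin (7.5 nM) and DMSO controls.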
Potency is read from the fitted curve at half-maximal effect.

SMILES	activity, negative = inhibition [%]	Potency
O=C(Cn1c(=O)oc2cc(S(=O)(=O)NCc3ccccc3)ccc21)NCc1ccc(Cl)cc1	0	–
COc1ccc(N2CCN(C(=O)C(C)n3nc(C)c4sc5ccccc5c4c3=O)CC2)cc1 (stereo unspecified)	–	1.85 µM (active)
Cc1ccc(F)cc1NC(=O)CSc1nc(-c2cccs2)cc(C(F)(F)F)n1	–	11.7 µM (active)
CCN1C(C(=O)c2ccccc2)=C(OC(=O)COc2ccc(OC)cc2)c2ccccc2S1(=O)=O	-0.826	–
O=C(NCCc1ccccc1)c1ccc(Cn2c(SCc3ccccc3)nc3cccnc32)cc1	-23.6	–
COc1ccccc1CNS(=O)(=O)c1ccc(-c2cnc(C3CC3)o2)cc1	-5.26	–
COc1ccc(CNC(=O)c2cc(-c3ccc(OC)c(OC)c3)nc3n[nH]c(-c4ccc(C)cc4)c23)cc1	–	14.7 µM (active)
Clc1cccc(CSc2ccc(-c3cccs3)nn2)c1	-10	–
Cc1oc2ncnc(N3CCCCC3)c2c1C(=O)N1CCN(c2cccc(Cl)c2)CC1	-0.832	–
CCS(=O)(=O)c1ncc(Cl)c(C(=O)N2CCN(c3cccc(Cl)c3)CC2)n1	–	2.61 µM (active)
CCCCN(C)CCNC(=O)Cn1ncc2c3ccccc3n(CCC)c2c1=O	-26.3	–
COc1ccccc1N1CCN(C(=O)CSc2nc3ccccc3nc2Cc2ccc(C)cc2)CC1	5.26	–
Cc1ccccc1C(=O)N1CCN(CCc2ccccn2)CC1	-21.4	–
O=C(Nc1ccc(Cl)cc1)c1cc(S(=O)(=O)N2CCCc3ccccc32)ccc1F	6.25	–
COc1ccc(NC(=O)c2c(C)oc3ccc(O)c(CN4CCC(C)CC4)c23)cc1Cl	–	13.1 µM (active)
Cc1cccc(OCC(=O)N(Cc2ccc(C(C)(C)C)cc2)Cc2ccco2)c1	-18.6	–
CCC(C)NC(=O)CCCn1c(=O)c2cccn2c2ccccc21 (stereo unspecified)	-18.8	–
COc1ccc(NC(=O)C2CCC(CNS(=O)(=O)c3ccc(Br)s3)CC2)cc1OC (stereo unspecified)	-78.3	–
COc1ccc(CNc2oc(COc3cccc(C)c3)nc2C#N)cc1	–	3.69 µM (active)
O=C(Nc1ccccc1F)c1nc(S(=O)(=O)Cc2ccccc2F)ncc1Cl	–	2.33 µM (active)
Cn1ncc2c(NCc3cccc(Cl)c3)ncnc21	6.25	–
COc1cc(CNC(=O)c2ccc3nc(Cc4ccccc4)oc3c2)cc(OC)c1OC	1.3	–
Cc1ccc(S(=O)(=O)c2nc(-c3cccs3)oc2SCC(=O)Nc2cc(C)cc(C)c2)cc1	–	16.5 µM (active)

SMILES	activity, negative = inhibition [%]	Potency
Cc1cccc(C)c1Nc1c(-c2ccsc2)nc2cccc(C)n12	-13	–
CCOc1ccccc1C(=O)N(Cc1ccco1)Cc1ccccc1F	-13.7	–
COc1ccc2nc(C)cc(Nc3ccc(Cl)c(Cl)c3)c2c1	–	13.1 µM (active)
Cc1cccc(NS(=O)(=O)c2ccc3[nH]c4c(c3c2)CCCCCC4)c1	-4.07	–
COc1ccc(NC(=O)c2cc3c(=O)n(Cc4ccco4)ccc3nc2C)cc1	0.892	–
CC(=O)Nc1ccc(NC(=O)c2nc(S(=O)(=O)Cc3ccc(F)cc3)ncc2Cl)cc1	–	8.26 µM (active)
CC1=Nc2cc(C(=O)NC3CCCC3)ccc2Sc2ccc(Br)cc21	5.6	–
Cc1sc2ncn(CC(=O)N3CCN(c4ccc(Cl)cc4)CC3)c(=O)c2c1S(=O)(=O)N1CCN(c2ncccn2)CC1	19.3	–
CCS(=O)(=O)c1oc(-c2ccc(F)cc2)nc1S(=O)(=O)c1ccc(Br)cc1	–	2.93 µM (active)
COc1cccc(-c2ccc3c(N)c(C(=O)c4ccc(Cl)cc4)sc3n2)c1	–	10.4 µM (active)
CCOC(=O)C1=C(C)NC(=O)NC1c1cn(-c2ccccc2)nc1-c1ccc(OC(C)C)cc1 (stereo unspecified)	2.95	–
COc1ccc(-c2nc3cc(C(C)C)ccc3o2)cc1NC(=O)c1ccccc1[N+](=O)[O-]	-22.3	–
Cc1ccccc1NC(=O)Cn1c(=O)n(-c2ccc(CC(=O)NCC3CCCO3)cc2)c(=O)c2ccccc21 (stereo unspecified)	7.61	–
CCn1c2c(c(=O)n3ncc(C(=O)N4CCN(c5ccc(Cl)cc5)CC4)c13)CN(Cc1ccc(OC)cc1)CC2	-6.81	–
CCCN1C(=O)C(Cc2nc3ccccc3c(=O)n2CC)c2ccccc21 (stereo unspecified)	-18.6	–
O=C(NCc1ccccc1Cl)C1CCCN(c2nc3ccccc3n3cccc23)C1 (stereo unspecified)	-2.13	–
COc1ccccc1CN1COc2ccc3c(oc(=O)c4ccccc43)c2C1	-13.4	–
O=C(Nc1ccc(F)cc1F)N1CCN(c2ccc(Cl)c(Cl)c2)CC1	-14.8	–
CC(C)OCCCN1C(=O)c2[nH]nc(-c3ccccc3O)c2C1c1ccc(OCc2ccccc2)cc1 (stereo unspecified)	–	18.5 µM (active)
Cc1cc2c(cc1C)NC(CC(=O)Nc1ccccc1)C(=O)N2 (stereo unspecified)	-11.2	–
Cc1cccc(Nc2ncc(NC(=O)c3cccc(F)c3)c(Nc3cccc(C)c3)n2)c1	-24.6	–
CCOC(=O)c1ccc(N2C(=O)c3n[nH]c(-c4cccs4)c3C2c2ccc(CC)cc2)cc1 (stereo unspecified)	-94.6	–
CC1CCN(S(=O)(=O)c2ccc3nc(Nc4cccc(C(F)(F)F)c4)ccc3c2)CC1	-8.63	–
